In ChEMBL document CHEMBL3988442, “University of Dundee, Small-Polar-MMV Screening Library” (2021):
The campaign covered roughly 85,000 compounds. About 440 (0.52%) showed an effect of 50% or more. The full list was thinned out, with strong results kept by preference.

Assay: In vitro enzyme assay to detect hydrolysis of chlorophenol red-beta-D-[…] directly proportional to the number of Toxoplasma stably expressing beta-galactosidase
Assay type: functional, organism-based, Toxoplasma gondii
Design: scale not given: in the data most compounds retested in dose-response had high values

| Compound | Percent Effect (50 µM) | Percent Effect (10 µM) |
| --- | --- | --- |
| O=C(O)C(F)(F)F.O=C(O)[C@]12CCCN(C3CCOC3)C[C@H]1CN(c1ncccn1)C2 (stereo partly drawn) |  | 3.821% |
| COc1cccc(C(C)N2CCNCC2)c1 (stereo not drawn) | -0.2947% |  |
| COCCNC(=O)[C@H]1C[C@@H]2CCN(Cc3ccncc3)C[C@H]2O1.O=C(O)C(F)(F)F.O=C(O)C(F)(F)F |  | 3.499% |
| COCCN1C(=O)CC[C@@H]2[C@@H]1CCN2Cc1c(C)noc1C.O=C(O)C(F)(F)F |  | 17.34% |
| CNC1CCNC1=O (stereo not drawn) | 22.45% |  |
| O=C(C[C@@H]1COC[C@H]2CN(Cc3ccncc3)C[C@@H]12)N1CCCC1 |  | 95.78% |
| c1nc(N2CCOCC2)nc2c1COCC21CCN(CC2CC2)C1 (stereo not drawn) |  | 63.85% |
| CC1CN(C)CCN1Cc1nc(N)nc(N(C)C)n1 (stereo not drawn) | 17% |  |
| CC(C)CC(=O)NC1CC2(CCN(CCF)CC2)Oc2ccccc21.O=C(O)C(F)(F)F (stereo not drawn) |  | -26.74% |
| O=C1C[C@H]2CC[C@@H](CN1)N2C1CSCCSC1 |  | -1.323% |
| COc1ccc(CCN)c(Cl)c1 | 6.537% |  |
| CC(C)N1CCN(Cc2nnnn2C2CC2)CC1 | -4.596% |  |
| CCN1CCN(Cc2nnnn2C2CC2)CC1 | 99.81% |  |
| N#Cc1ccccn1 | -5.392% |  |
| Cl.O=C1N(Cc2ccc(Cl)cc2)CCC12CCCNC2 (stereo not drawn) |  | -3.809% |
| COc1ccc(Cl)c(N2CCNCC2)c1 | 12.14% |  |
| NCC1CCN(CC(F)F)CC1 | 1.969% |  |
| O=C(N[C@H]1COC[C@@H]1N1CCCCC1)c1cnc[nH]1 | 53.1% |  |
| CNC(CCO)Cc1ccccc1 (stereo not drawn) | -16.85% |  |
| CN[C@@H]1CCO[C@H]1c1cccnc1 | -18.11% |  |
| COc1ccc(CN2CC[C@@]3(O)CCCC[C@H]3C2)cn1 | -5.926% |  |
| CC(C)N1CCN(Cc2ccc(N)nc2)CC1 | -5.951% |  |
| CN(CC(N)=O)C1Cc2ccccc2C1 | -5.488% |  |
| Cc1cc(C(=O)N2C[C@@H]3CCCN[C@@H]3C2)cc(C)n1 | -13.26% |  |
| C[C@@H]1CN(Cc2ccsc2)C[C@]12CCN(Cc1cccnc1)C2=O.O=C(O)C(F)(F)F.O=C(O)C(F)(F)F |  | -1.478% |

| Compound | Percent Effect (50 µM) | Percent Effect (10 µM) |
| --- | --- | --- |
| Cc1cc(C(=O)N2CC[C@H]3CC[C@@H](C2)N3)nc(C)n1 | 2.124% |  |
| NC1CCCCNC1=O (stereo not drawn) | 97.52% |  |
| Cn1cc(CCN)nn1 | 26.5% |  |
| NCCc1cc(C(F)(F)F)ccn1 | 99.23% |  |
| COc1cccc(N2CCNCC2C)c1 (stereo not drawn) | 93.04% |  |
| CC(=O)N1N=C(c2cccnc2)CC1c1ccco1 (stereo not drawn) | 88.79% |  |
| C[S+](C)[c-]1c(=O)[nH]c(=O)n(CCc2ccc(F)cc2)c1=O |  | 11.54% |
| NCCc1ccc(F)cn1 | 2.533% |  |
| CN(C)c1ncc2c(n1)C1(CCN(CC3CC3)C1)COC2.O=C(O)C(F)(F)F (stereo not drawn) |  | -3.49% |
| Cc1nc(C)c(CN2CC3(CCNCC3)OC2=O)s1 | -5.089% |  |
| COCCN1CCC2(COCc3cnc(N4CCOCC4)nc32)C1.O=C(O)C(F)(F)F (stereo not drawn) |  | -0.4992% |
| Cc1ccc(C(=O)N2C[C@@H]3OCCN(C)[C@@H]3C2)cn1.O=C(O)C(F)(F)F |  | 3.64% |
| NCCCN1CCN(c2ccccc2)CC1 | 0.9017% |  |
| CCOC[C@@H]1CCC[C@@]12CN(Cc1cccnc1)CCO2 |  | -14.2% |
| CC(c1nc(C(C)(C)C)no1)N1CCN(C)CC1 (stereo not drawn) | 8.823% |  |
| NCCc1ccsc1 | 4.76% |  |
| CO[C@H]1CCN(Cc2ccccn2)[C@@H]2CN(Cc3ccco3)C[C@H]12.O=C(O)C(F)(F)F.O=C(O)C(F)(F)F.O=C(O)C(F)(F)F |  | -1.554% |
| NC1CCN(CC(F)F)C1 (stereo not drawn) | -7.731% |  |
| O=C(C[C@@H]1COC[C@H]2CN(Cc3cccnc3)C[C@@H]12)N1CCCC1.O=C(O)C(F)(F)F.O=C(O)C(F)(F)F |  | -13.82% |
| N[C@H]1[C@@H]2CC[C@H]1CN(CCn1cc(Cl)cn1)C2 | 17.19% |  |
| NCCC1COc2ccccc2O1 (stereo not drawn) | 1.961% |  |
| CC1CNCCN1c1cccc2cnccc12 (stereo not drawn) | 3.081% |  |
| CCCn1nnnc1CN1CCN(CC)CC1 | -8.148% |  |
| CCc1nsc(N2CCNCC2)n1 | 12.31% |  |
| C1CC(NC2COC2)CCO1 | 12.23% |  |

| Compound | Percent Effect (50 µM) | Percent Effect (10 µM) |
| --- | --- | --- |
| COC[C@@H]1CCC[C@]12CN(Cc1cccc(C)n1)CCO2.O=C(O)C(F)(F)F.O=C(O)C(F)(F)F |  | -5.738% |
| CC(C)(C)OC(=O)NC1CC2(CNC2)C1 | -10.31% |  |
| Cc1cnc(N2CCNCC2)s1 | 5.738% |  |
| NCCC1CSc2ccccc2O1 (stereo not drawn) | 65.01% |  |
| O=C1NC[C@H]2NCCC[C@@H]12 | -10.77% |  |
| Fc1cnc(N2CCCC3(CCN(Cc4cccs4)C3)C2)nc1.O=C(O)C(F)(F)F.O=C(O)C(F)(F)F (stereo not drawn) |  | -7.824% |
| CO[C@H]1CCN(c2ncc(F)cn2)[C@@H]2CN(Cc3ccco3)C[C@H]12.O=C(O)C(F)(F)F.O=C(O)C(F)(F)F |  | 10.96% |
| Clc1cnccc1CN1CCC2(CCOC2)C1 (stereo not drawn) | 3.263% |  |
| CN1CCCN(C(=O)COc2ccccc2)CC1 | -9.111% |  |
| COc1ccc(C)cc1CC(=O)N1CCN(C)CC1 | 93.86% |  |
| COCCN1CCN(c2ccc(OC)cc2)CC1 | -4.401% |  |
| c1cc2sccc2c(N2CCNCC2)n1 | 13.67% |  |
| c1nc(N2CCNCC2)c2sccc2n1 | 52.15% |  |
| Cc1ncc(C(=O)N2C[C@@H]3CCCN[C@@H]3C2)c(C)n1 | 63.53% |  |
| Cc1cc(CNC(C)Cn2cccn2)on1 (stereo not drawn) | 9.614% |  |
| CCc1cnc(N2CCNCC2)s1 | 54.04% |  |
| CN1CCN(c2ncnc3ccsc23)CC1 | -1.262% |  |
| NC1CCN(CC(F)F)CC1 | 56.61% |  |
| OCC1CCC2(CCCC2)CN1 (stereo not drawn) | 23.34% |  |
| Cc1cc(C2CCCN2)on1 (stereo not drawn) | -7.97% |  |
| CC[C@@H]1N(Cc2ccncc2)CCC[C@]12CCC(=O)N2C.O=C(O)C(F)(F)F.O=C(O)C(F)(F)F |  | -4.695% |
| CN1CCN2C(=O)N(C3CCCCC3)C[C@H]2C1 |  | -2.107% |
| CN1CCCN(C(=O)COc2ccc(Br)cc2)CC1 | 68.33% |  |
